“And” between values parts separate entries of the source, which are not always exact repeats. Identical values can stand only once. Inconclusive results are not listed. Entries that show only a call come without a potency. Some structures have more than one record in an assay (separate samples or runs), and their calls can disagree. The source made the active and inactive calls. Calls follow the shape of the dose curve; as a rule, active = well fitted curve in the direction sought with a large enough effect in the repeat runs; inconclusive = weak or mixed curves; inactive = no such curve, though single readings can be large; an effect the other way counts as inactive or inconclusive.
Tested on: not listed separately
Experiment: qHTS assay to identify small molecule antagonists of the retinoid acid receptor (RAR) signaling pathway - cell viability counter screen (AID 1159551); also: nearly all actives have a fitted effect of over 35% in size
Details: C3RL4 cells viability, ATP luminescence (CellTiter-Glo), 6 h; series mostly up to 92.4 µM; activity change, negative = cytotoxicity: at the top concentration
Outline: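 Luminescent ATP quantitation (CellTiter-Glo) gave cell viability in C3RL4 cells exposed to test chemicals for 6 h at 37 C alongside 1 uM final retinol.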

Compound | outcome | activity change, negative = cytotoxicity
[N-]=[N+]=[N-] | inactive | –
Cc1[nH]c(=O)n(C(C)(C)C)c(=O)c1Cl | inactive | –
COC(=O)NC(=S)Nc1ccccc1NC(=S)NC(=O)OC | inactive | –
CCCCN(CCCC)SN(C)C(=O)Oc1cccc2c1OC(C)(C)C2 | inactive | –
C=CC(N)=O | inactive | –
c1ccc2c(c1)Oc1ccccc1O2 | inactive | –
c1ccc(-c2ccccc2)cc1 | inactive | –
Clc1ccccc1Cl | inactive | –
CNC(=O)Oc1ccccc1OC(C)C | inactive | –
CC1OC(C)OC(C)O1 (stereo not drawn) | inactive | –
CCCN(CCC)c1c([N+](=O)[O-])cc(C(F)(F)F)cc1[N+](=O)[O-] | inactive | –
COP(N)(=O)SC (stereo not drawn) | inactive | –
COC(=O)NS(=O)(=O)c1ccc(N)cc1 | inactive | –
CN(N=O)c1ccccc1 | inactive | –
O=c1[nH]c2ccccc2c(=O)o1 | inactive | –
CC(C)OC(=O)Nc1ccccc1 | inactive | –
CON(C)C(=O)Nc1ccc(Cl)c(Cl)c1 | inactive | –
CCOP(OCC)OCC | inactive | –
Clc1ccc(Cl)cc1 | – | 0.417% (inactive)
CC(C)(C)OOC(=O)c1ccccc1 | inactive | –

Tested on: not listed separately
Experiment: qHTS assay to identify small molecule antagonists of the retinoic acid receptor (RAR) signaling pathway (AID 1159552; also: nearly all actives have a fitted effect of over 50% in size)
Details: C3RL4 RARE luciferase reporter, retinol-stimulated, 6 h; series mostly up to 92.4 µM; activity, negative = inhibition: at the top concentration
Outline: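 Readout: luciferase luminescence, 30 min post-reagent at RT. Setup: C3RL4 RARE reporter cells, compounds plus retinol 1 uM final, 6 hr incubation at 37 C and 5% CO2.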

Compound | Potency | activity, negative = inhibition
Cc1[nH]c(=O)n(C(C)(C)C)c(=O)c1Cl | inactive | –
O=[N+]([O-])c1ccccc1 | inactive | –
C=CC(N)=O | inactive | –
c1ccc2c(c1)Oc1ccccc1O2 | inactive | –
c1ccc(-c2ccccc2)cc1 | inactive | –
Clc1ccccc1Cl | inactive | –
CNC(=O)Oc1ccccc1OC(C)C | inactive | –
COP(N)(=O)SC (stereo not drawn) | inactive | –
CC(Oc1ccc(Cl)cc1Cl)C(=O)O (stereo not drawn) | inactive | –
Nc1ccc(Br)cc1 | inactive | –
OC(O)C(Cl)(Cl)Cl | inactive | –
CCCCN(CC)C(=O)SCCC | inactive | –
CN(C)CCO | inactive | –
O=c1[nH]c2ccccc2c(=O)o1 | inactive | –
CC(C)OC(=O)Nc1ccccc1 | inactive | –
CON(C)C(=O)Nc1ccc(Cl)c(Cl)c1 | inactive | –
Nc1ccc(Oc2ccc(N)cc2)cc1 | inactive | –
O=c1n(Cl)c(=O)n(Cl)c(=O)n1Cl | inactive | –
CCOP(OCC)OCC | inactive | –
Clc1ccc(Cl)cc1 | inactive | –
CC(C)(C)OOC(=O)c1ccccc1 | inactive | –
CCCC1COC(Cn2cncn2)(c2ccc(Cl)cc2Cl)O1 (stereo not drawn) | – | -20% (inactive)

Tested on: not listed separately
Experiment: qHTS assay to identify small molecule agonists of the retinoic acid receptor (RAR) signaling pathway (AID 1159553); also: potency is read from the fitted curve at half-maximal effect
Details: C3RL4 RARE luciferase reporter, agonist, 6 h; activation: at 73.3 µM (top of the series) unless noted
Outline: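 Luminescence from a RARE-driven luciferase reporter in C3RL4 cells served as the read-out, measured after 30 min with detection reagent at room temperature. Compounds in DMSO were applied for 6 hr at 37 C following overnight seeding.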

Compound | Potency | activation
Cc1[nH]c(=O)n(C(C)(C)C)c(=O)c1Cl | inactive | –
C=CC(N)=O | inactive | –
CN1C(=O)CN=C(c2ccccc2)c2cc(Cl)ccc21 | inactive | –
CN(C)CCO | – | -0.0427% (inactive)
O=c1[nH]c2ccccc2c(=O)o1 | inactive | –
CC(C)OC(=O)Nc1ccccc1 | 30.7 µM (active) | –
CCOP(OCC)OCC | inactive | –
Clc1ccc(Cl)cc1 | inactive | –
CC(C)(C)OOC(=O)c1ccccc1 | inactive | –

Tested on: not listed separately
Experiment: qHTS assay to identify small molecule antagonists of the estrogen related receptor (ERR) signaling pathway from Tox21 library - cell viability counter screen (AID 1224834); also: nearly all actives have a fitted effect of over 30% in size; also: potency is read from the fitted curve at half-maximal effect
Details: ERR reporter cells viability, CellTiter-Fluor, 17.5 h; series mostly up to 92.4 µM; viability change, negative = cytotoxic: at the top concentration
Outline: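 Fluorescence from CellTiter-Fluor gives the viability read-out, taken 30 min after reagent addition. Before that, ERR cells seeded 6 h earlier were incubated with compounds for 17.5 h at 37 C.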

Compound | Potency | viability change, negative = cytotoxic
[N-]=[N+]=[N-] | inactive | –
Cc1[nH]c(=O)n(C(C)(C)C)c(=O)c1Cl | inactive | –
COC(=O)NC(=S)Nc1ccccc1NC(=S)NC(=O)OC | inactive | –
CCCCN(CCCC)SN(C)C(=O)Oc1cccc2c1OC(C)(C)C2 | inactive | –
O=[N+]([O-])c1ccccc1 | inactive | –
C=CC(N)=O | inactive | –
c1ccc2c(c1)Oc1ccccc1O2 | inactive | –
c1ccc(-c2ccccc2)cc1 | inactive | –
CCC12COCN1COC2 | inactive | –
Clc1ccccc1Cl | inactive | –
CNC(=O)Oc1ccccc1OC(C)C | inactive | –
CC1OC(C)OC(C)O1 (stereo not drawn) | inactive | –
CCCN(CCC)c1c([N+](=O)[O-])cc(C(F)(F)F)cc1[N+](=O)[O-] | inactive | –
COP(N)(=O)SC (stereo not drawn) | inactive | –
COC(=O)NS(=O)(=O)c1ccc(N)cc1 | inactive | –
CN1C(=O)CN=C(c2ccccc2)c2cc(Cl)ccc21 | – | -0.158% [at 42.5 µM] (inactive)
CC(Oc1ccc(Cl)cc1Cl)C(=O)O (stereo not drawn) | inactive | –
O=C1CCCN1 | inactive | –

Compound | Potency | viability change, negative = cytotoxic
CN(N=O)c1ccccc1 | inactive | –
Cc1ccc(N)cc1N | inactive | –
OC(O)C(Cl)(Cl)Cl | inactive | –
CCCCN(CC)C(=O)SCCC | inactive | –
C=C(C)CCl | – | -1.99% (inactive)
CN(C)CCO | inactive | –
O=c1[nH]c2ccccc2c(=O)o1 | inactive | –
CC(C)OC(=O)Nc1ccccc1 | inactive | –
CON(C)C(=O)Nc1ccc(Cl)c(Cl)c1 | inactive | –
Nc1ccc(Oc2ccc(N)cc2)cc1 | inactive | –
O=c1n(Cl)c(=O)n(Cl)c(=O)n1Cl | – | 0.356% (inactive)
CCOP(OCC)OCC | inactive | –
Clc1ccc(Cl)cc1 | inactive | –
CC(C)(C)OOC(=O)c1ccccc1 | inactive | –
COc1ccc2c3c1O[C@H]1[C@@H](O)C=C[C@H]4[C@@H](C2)N(C)CC[C@@]341 | 42.6 µM (active) and inactive | –
CCCC1COC(Cn2cncn2)(c2ccc(Cl)cc2Cl)O1 (stereo not drawn) | 49.4 µM (active) and 54.5 µM (active) | –
CC(=O)C=C(C)C | inactive | –

Molecular target: Luciferin 4-monooxygenase (Photinus pyralis) (UniProt P08659)
Experiment: qHTS assay to identify small molecule inhibitors of firefly luciferase (AID 1224835); also: nearly all actives have a fitted effect of over 25% in size; also: potency is read from the fitted curve at half-maximal effect
Details: purified P. pyralis luciferase, luminescence inhibition; series mostly up to 115 µM; activity change, negative = inhibition: at the top concentration
Outline: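 Biochemical qHTS: compounds run as interplate titrations against purified firefly enzyme, with D-luciferin and ATP each at its KM concentration. Light output recorded by CCD imaging.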

Chain of Luciferin 4-monooxygenase (Photinus pyralis) (P08659 whole entry, looked up): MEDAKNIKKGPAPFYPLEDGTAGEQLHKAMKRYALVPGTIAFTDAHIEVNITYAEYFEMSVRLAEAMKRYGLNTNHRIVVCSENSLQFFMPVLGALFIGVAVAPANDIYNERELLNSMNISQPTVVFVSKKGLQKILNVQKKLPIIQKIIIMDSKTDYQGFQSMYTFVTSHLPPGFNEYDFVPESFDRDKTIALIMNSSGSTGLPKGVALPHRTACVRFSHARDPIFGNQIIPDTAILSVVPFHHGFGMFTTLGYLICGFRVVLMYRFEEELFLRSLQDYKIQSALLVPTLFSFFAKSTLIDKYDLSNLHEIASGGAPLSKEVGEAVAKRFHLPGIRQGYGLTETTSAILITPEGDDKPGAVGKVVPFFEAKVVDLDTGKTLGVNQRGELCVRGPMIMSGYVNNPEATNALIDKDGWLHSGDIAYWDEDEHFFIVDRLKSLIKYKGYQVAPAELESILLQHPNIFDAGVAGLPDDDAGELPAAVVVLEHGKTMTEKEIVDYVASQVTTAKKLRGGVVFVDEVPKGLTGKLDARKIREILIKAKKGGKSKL

Compound | Potency | activity change, negative = inhibition
[N-]=[N+]=[N-] | inactive | –
Cc1[nH]c(=O)n(C(C)(C)C)c(=O)c1Cl | inactive | –
COC(=O)NC(=S)Nc1ccccc1NC(=S)NC(=O)OC | inactive | –
CCCCN(CCCC)SN(C)C(=O)Oc1cccc2c1OC(C)(C)C2 | inactive | –
O=[N+]([O-])c1ccccc1 | inactive | –
C=CC(N)=O | inactive | –
c1ccc(-c2ccccc2)cc1 | inactive | –
CCC12COCN1COC2 | inactive | –
Clc1ccccc1Cl | inactive | –
CNC(=O)Oc1ccccc1OC(C)C | inactive | –
CC1OC(C)OC(C)O1 (stereo not drawn) | inactive | –
CCCN(CCC)c1c([N+](=O)[O-])cc(C(F)(F)F)cc1[N+](=O)[O-] | inactive | –
COP(N)(=O)SC (stereo not drawn) | inactive | –
COC(=O)NS(=O)(=O)c1ccc(N)cc1 | inactive | –
CC(Oc1ccc(Cl)cc1Cl)C(=O)O (stereo not drawn) | inactive | –
O=C1CCCN1 | inactive | –

Compound | Potency | activity change, negative = inhibition
CN(N=O)c1ccccc1 | inactive | –
Nc1ccc(Br)cc1 | inactive | –
OC(O)C(Cl)(Cl)Cl | inactive | –
CCCCN(CC)C(=O)SCCC | inactive | –
C=C(C)CCl | inactive | –
CN(C)CCO | inactive | –
O=c1[nH]c2ccccc2c(=O)o1 | – | -6.85% (inactive)
CC(C)OC(=O)Nc1ccccc1 | 40 µM (active) and 35.6 µM (active) | –
Nc1ccc(Oc2ccc(N)cc2)cc1 | inactive and 63.3 µM (active) | –
O=c1n(Cl)c(=O)n(Cl)c(=O)n1Cl | inactive | –
CCOP(OCC)OCC | inactive | –
Clc1ccc(Cl)cc1 | inactive | –
CC(C)(C)OOC(=O)c1ccccc1 | – | -4.11% (inactive)
COc1ccc2c3c1O[C@H]1[C@@H](O)C=C[C@H]4[C@@H](C2)N(C)CC[C@@]341 | inactive | –
CCCC1COC(Cn2cncn2)(c2ccc(Cl)cc2Cl)O1 (stereo not drawn) | inactive | –
CC(=O)C=C(C)C | inactive | –

Reference: PubChem BioAssay (Tox21)
